HCV inh: qHTS Assay for Inhibitors of Hepatitis C Virus (HCV) | Huh7.5.1 HCVcc-Cre infection, luciferase reporter, 44 h | hit rate 3.4% among 340,000 | Potency, µM (series often up to 41.8 µM), for inactives: at the highest dose activity change, negative = inhibition, usual class: inhibitors; active means well fitted inhibition curve with a large enough effect; inconclusive means small, poorly fitted or top-dose-only effect, or another doubt; inactive means no such curve, though single readings can be large or run the other way
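Infectious HCVcc-Cre (~0.5 moi) was added to cells just after compound, with cells seeded 4 h earlier at 1,000 per well. Luciferase activity after 44 h culture reported infection; substrate was incubated 15 min at room temperature before reading.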
Vaccinia Venus: qHTS for Stage-Specific Inhibitors of Vaccinia Orthopoxvirus: Venus Reporter Primary qHTS; Vaccinia virus Venus reporter expression, fluorescence; Potency, µM (highest dose often 36.5 µM), inactives show at the highest dose activity change, negative = inhibition, usual class: inhibitors; hit rate 0.46% among 330,000; AID 720580, 2013; calls by dose curve; tested in A549 cells; further: nearly all actives have a fitted effect of over 30% in size
VACV mCherry inh: qHTS for Stage-Specific Inhibitors of Vaccinia Orthopoxvirus: mCherry Reporter Primary qHTS. Vaccinia virus mCherry reporter infection, fluorescence. AID 720579, 2013. hit rate 0.63% among 310,000. Potency, µM (doses to about 36.5 µM), for inactives: top-dose activity change, negative = inhibition, most hits filed as inhibitors; calls by dose curve; tested in A549 cells; further: nearly all actives have a fitted effect of over 35% in size
An asterisk follows results filed as active; i = inactive; ? = inconclusive; · = not tested or not shown. Hits are enriched below; roughly 3.3% of the tested compounds scored in any of these assays. On the % scale 0 is the no-effect control and ±100 the full control effect; potency means the concentration at half of the fitted maximal effect.

SMILES	HCV inh	Vaccinia Venus	VACV mCherry inh
COc1cccc2c1nc(C)c1cc(C)oc12	5.6µM*	-23%	-7%
O=C(Nc1cccc(OC(F)(F)F)c1)C1Cc2c(-c3ccc4c(c3)OCO4)ccnc2O1 (stereo not given)	·	10%	39%
CC(=O)c1ccc(NC(=O)CCCSc2nc(-c3ccco3)cc(C(F)(F)F)n2)cc1	·	-18%	-23%
Cc1nc(NC(=O)c2ccccc2)sc1-c1csc(NCCc2ccccc2)n1	10µM*	·	·
CCC(Oc1ccc(F)cc1)C(=O)Nc1nc2c(s1)CCCC2 (stereo not given)	·	-7%	4%
CCCCNC(=S)NCc1ccc2[nH]c(C)cc2c1	?	-2%	i
NS(=O)(=O)c1ccc(CNc2ncnc3sccc23)cc1	-5%	0%	29%
N#Cc1c2n(c3c(=O)n(Cc4ccccc4Cl)cnc13)CCCC2	11µM*	·	·
O=C1c2oc3ccccc3c(=O)c2C(c2ccccc2)N1Cc1ccc2c(c1)OCO2 (stereo not given)	·	-13%	-11%
Cc1cc(C(=O)CSc2nnc(-c3ccc(Cl)cc3)n2CC2CCCO2)c(C)n1C (stereo not given)	-12%	·	·
Brc1ccc2[nH]c3c(NCc4ccccn4)ncnc3c2c1	?	-8%	i
O=C(c1ccc(F)cc1)N1c2nc(-c3ccco3)nn2C2(CCCCC2)[C@@H]2CCCC[C@@H]21	·	-10%	-1%
COc1cc(C#N)c(NS(=O)(=O)c2ccc3[nH]c(=O)sc3c2)cc1OC	25%	-7%	i
COc1ccccc1CNC(=O)Cc1csc2nc(-c3ccc(F)cc3)cn12	·	-6%	-11%
CCOc1ccc(NC(=S)NNc2ccnc3cc(Cl)ccc23)cc1	3.2µM*	-12%	-4%
COc1ccccc1-c1nnc(NC(=O)c2ccc(S(=O)(=O)N(C)C)cc2)o1	-25%	?	-25%
CC(=O)Oc1ccc(C(=O)Nc2cccc(C(=O)NC(C)(C)C)c2)cc1	13µM*	-1%	-3%
CSc1nc2nccc(-c3ccc(Oc4ccccc4)cc3)n2n1	11µM*	?	·
O=C1C(Cl)=C(NCCCO)C(=O)c2ccccc21	13µM*	-10%	·
CCOC(=O)c1cnc(SCC(=O)Nc2ccc(NC(C)=O)c(OC)c2)nc1N	12%	·	·
OC1C(Br)=Cc2ccccc21 (stereo not given)	·	-6%	16%
Cc1cnc(-n2ncc(C(=O)NC(C)(C)CO)c2-c2cccs2)nc1-c1ccc(F)cc1	·	0%	-6%
COc1ccc(C(=O)C/C(=C\C(=O)c2ccc(C)cc2)c2ccccc2)cc1	11µM*	·	·
CN1CCN(CC(O)COc2ccc(Cl)cc2)CC1 (stereo not given)	-15%	-5%	-11%
Cc1ccc2[nH]c3c(NCc4ccccc4)ncnc3c2c1	7.9µM*	·	·
SMILES	HCV inh	Vaccinia Venus	VACV mCherry inh
Cc1ccc(N(C(C)C(=O)Nc2cc(Cl)ccc2Oc2ccccc2)S(C)(=O)=O)cc1 (stereo not given)	-10%	?	?
COc1cccc(NC(=O)Nc2nc(-c3ccc(OC)c(OC)c3)cs2)c1	2.8µM*	14µM*	?
CC(C)C1CC(CCNCc2ccc(N(C)C)cc2)(c2ccccc2)CCO1 (stereo not given)	11µM*	1%	?
Cc1ccc(Nc2nc(NCCO)c3ccccc3n2)cc1C	13µM*	?	-15%
COc1cccc(/C=N/n2c(N)c(S(=O)(=O)c3cccs3)c3nc4ccccc4nc32)c1	-17%	·	·
CCOc1ccc(NC(=S)NCc2ccc3[nH]c(C)cc3c2)cc1	11µM*	·	·
COc1cc(=O)n2c(c1C(=O)N(C)Cc1cscn1)CCN(C(=O)c1ccc(C)c(C)c1)CC2	·	-4%	-13%
COc1ccc(O)c(-c2nc(N)nc(N)n2)c1	-6%	?	?
C#CCN(C[C@@H]1[C@@H](OC(=O)NCc2ccc(OC)c(OC)c2)[C@@H](OC(=O)NCc2ccc(OC)c(OC)c2)CN(C(=O)OC(C)C)N1C(=O)OC(C)C)S(=O)(=O)c1ccc(C)cc1	·	-24%	-4%
Cc1ccc(C(C)C)c(OCC(=O)Nc2sc3c(c2C#N)CC(C)(C)NC3(C)C)c1	?	-10%	i
CN(C)c1nc(OCCNC(=O)Nc2ccccc2)nc(N2CCCCC2)n1	11µM*	-5%	-7%
CCOC(=O)c1ccc(NC(=O)Cc2coc3cc(C)cc(C)c23)cc1	·	1%	-7%
CC(=O)c1cccc(N=c2scc(-c3ccc(S(=O)(=O)N4CCOCC4)cc3)n2CCO)c1	1µM*	?	?
O=C(NCc1ccc(F)cc1)c1cc(S(=O)(=O)N2CCCCC2)ccc1Cl	0%	·	·
CCOC(=O)c1c(-c2ccccc2)oc2ccc(OCC)cc12	?	-17%	?
Cc1ccc2c(c1)-c1c(ssc1=S)C(C)(C)N2C(=O)CSc1nncn1C	10µM*	-26%	·
CCC(=O)NC(c1ccco1)c1cc(Cl)c2cccnc2c1O (stereo not given)	6.3µM*	?	7.9µM*
C[C@H]1C[C@@H](C)C(=O)[C@@H]([C@H](O)CC2CC(=O)NC(=O)C2)C1	?	0.32µM*	0.32µM*
C#CCOCCOCCOCCNc1nc(N2CCN(C(=O)CCCCCCCCCCNC(=O)[C@H]([C@@H](C)CC)n3cc(CCCCCN)nn3)CC2)nc(N2CCN(C(=O)CCCCCCCCCCNC(=O)[C@@H]([C@H](C)CC)n3cc(CCCCCN)nn3)CC2)n1	-10%	·	·
Cc1ccc(-c2csc(=Nc3ccccc3)n2CCCO)cc1	·	-13%	-18%
COc1ccc(CCNC(=S)c2ccccc2)cc1OC	8.9µM*	·	·
CCCN1CCN(C(=O)c2cnn(-c3ncc4c(n3)-c3ccccc3CCC4)c2COC)CC1	·	-14%	-24%
CC1Cc2ccccc2N1C(=O)CSc1nncn1C (stereo not given)	-1%	-4%	-6%
Cc1cccn2c(=O)c3cc(S(=O)(=O)c4ccccc4)c(=N)n(Cc4ccco4)c3nc12	7%	-17%	-19%
Cn1c(=O)c2c(nc(NCc3ccc4c(c3)OCO4)n2Cc2ccccc2Cl)n(C)c1=O	5%	·	·
SMILES	HCV inh	Vaccinia Venus	VACV mCherry inh
COc1ccccc1-c1ccnc(-n2ncc(C(=O)NC(c3cccnc3)C(F)(F)F)c2C)n1 (stereo not given)	·	-27%	?
Nc1nc(N)nc(-c2cc(F)ccc2O)n1	-19%	10µM*	?
COC(=O)c1c(NC(=O)Cc2ccccc2)sc2c1CC(C)(C)NC2(C)C	-28%	-25%	-27%
COc1ccc2nc(C)cc(SCC(=O)NNC(=O)COc3ccccc3)c2c1	19%	-7%	-15%
CCCC(=O)Nc1nc(C)c(-c2csc(Nc3ccccc3C)n2)s1	-2%	-19%	-22%
CCCCCCN1C[C@H](n2cc(C3CC3)nn2)[C@@H](O)C[C@@H]1c1ccc(OC)cc1	·	-23%	i
CC(=O)c1ccc(N(CC(=O)NC2CCCC2)C(=O)CNC(=O)c2ccco2)cc1	12%	1%	-6%
COc1ccc(CCNC(=O)c2ccc3ccccc3n2)cc1OC	?	-8%	-9%
CCOC(=O)c1ccccc1NC(=O)Cc1c(C(=O)O)c(C)cn1C	·	-3%	0%
O=C(COC(=O)c1c2c(nc3ccccc13)/C(=C/c1cccc([N+](=O)[O-])c1)CCC2)NC1CCS(=O)(=O)C1 (stereo not given)	3.5µM*	?	?
c1ccc(Cn2nnnc2C(c2ccccc2)N2CCN(Cc3ccncc3)CC2)cc1 (stereo not given)	·	-14%	-6%

Screens deposited in PubChem BioAssay by National Center for Advancing Translational Sciences (NCATS).
